From PubChem
Most compounds without a hit are left out; they make up all but 4.6% or so of the library.
USP8 inh: inhibitors of human USP8 deubiquitinase. AID 1645853. purified USP8, Ub-rhodamine cleavage fluorescence, 30 min. inhibition, % at 20 µM. hit rate 4.2% among 47,000
USP7 block: blocks human USP7 ubiquitin-rhodamine cleavage; Q93009; inhibition, % at 20 µM; hit rate 0.3% among 47,000; purified USP7, Ub-rhodamine cleavage fluorescence; AID 1645854
UCHL1 block: human UCHL1 deubiquitinase inhibition; inhibition, % at 20 µM; purified UCHL1, Ub-rhodamine cleavage fluorescence; hit rate 0.2% among 47,000; P09936
USP10 block: human USP10 deubiquitinase inhibition. purified USP10, Ub-rhodamine fluorescence, 60 min. inhibition, % at 20 µM. hit rate 1.1% among 47,000. AID 1645856
Target sequence (Q14694 whole entry, looked up): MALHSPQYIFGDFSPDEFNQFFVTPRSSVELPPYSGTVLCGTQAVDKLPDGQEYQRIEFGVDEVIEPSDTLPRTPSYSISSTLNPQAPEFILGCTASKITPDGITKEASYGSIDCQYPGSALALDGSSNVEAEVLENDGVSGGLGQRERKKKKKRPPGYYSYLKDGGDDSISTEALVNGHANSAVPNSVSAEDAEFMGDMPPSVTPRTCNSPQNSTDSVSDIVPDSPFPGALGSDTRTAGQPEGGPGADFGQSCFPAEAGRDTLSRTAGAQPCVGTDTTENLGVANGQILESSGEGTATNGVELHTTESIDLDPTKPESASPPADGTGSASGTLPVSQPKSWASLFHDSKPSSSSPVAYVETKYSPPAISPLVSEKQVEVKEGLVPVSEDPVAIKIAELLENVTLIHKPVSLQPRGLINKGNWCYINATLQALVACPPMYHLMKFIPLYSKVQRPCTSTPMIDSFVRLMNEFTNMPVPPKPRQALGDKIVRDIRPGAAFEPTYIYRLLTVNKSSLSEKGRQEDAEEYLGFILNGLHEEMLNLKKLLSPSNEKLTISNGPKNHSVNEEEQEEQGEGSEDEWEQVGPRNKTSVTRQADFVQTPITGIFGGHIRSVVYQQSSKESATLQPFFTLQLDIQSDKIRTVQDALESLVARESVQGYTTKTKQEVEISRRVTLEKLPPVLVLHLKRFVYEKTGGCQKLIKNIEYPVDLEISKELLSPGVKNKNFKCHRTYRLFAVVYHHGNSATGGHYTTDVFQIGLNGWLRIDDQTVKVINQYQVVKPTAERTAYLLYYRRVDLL
Hits are given with their value; i = inactive; nt = no result shown. No stated cut-off is given here; in the data, active means inhibition above about 30%; inactive means the rest.

SMILES	USP8 inh	USP7 block	UCHL1 block	USP10 block
COc1ccc(Cl)cc1NC(=O)C1[C@@H]2C(=O)N(Cc3ccc4c(c3)OCO4)C(=O)[C@@H]2[C@H]2c3ccccc3C=CN12 (some centres not stated)	72	i	i	i
O=C(Cn1c(=O)n(CC2CCC(C(=O)NC3CCCC3)CC2)c(=O)c2ccccc21)NCCC1=CCCCC1 (configuration not stated)	i	i	i	34.2
Cc1nc(S(=O)(=O)NC[C@@]23CCC[C@H]2N(C)C(=O)CC3)cn1C	i	i	i	i
Cc1ccnc(C2CCN(C(=O)CCc3c[nH]c4ccccc34)C2)n1 (configuration not stated)	i	i	i	i
COc1cccc(C2CC(=O)Nc3n[nH]c(C)c32)c1OCc1ccccc1C (configuration not stated)	i	i	i	i
CSc1ncccc1C(=O)OCc1ccccc1	i	i	74	i
O=C(Nc1ccc(N2CCOCC2)cc1)c1ccccc1C(=O)c1ccc(F)cc1	i	i	i	i
O=C(CC1C(=O)Nc2nc(-c3ccccc3)nn21)Nc1cccc2ccccc12 (configuration not stated)	41	i	i	i
Cc1sc(NC(=O)CN(C)C2CCCCC2)nc1-c1ccc2c(c1)CCN2C(=O)c1ccccc1F	38	i	i	i
Cc1cc(CN2CCC(C3CCCCCN3C(=O)c3ccccc3)CC2)on1 (configuration not stated)	i	i	i	i
COCCn1c(SCC(=O)Nc2ccc(NC(=O)c3ccco3)c(OC)c2)nc2ccccc2c1=O	i	i	i	i
COC(=O)c1ccc(C2CC(=O)Nc3cc4c(cc32)OCO4)cc1 (configuration not stated)	i	i	i	i
O=C(Cc1ccccc1)N1CCN(c2nc3ccc(Cl)cc3s2)CC1	i	i	i	i
O=C1CC(C(=O)Nc2ccc3c(c2)OCO3)n2ncc(-c3ccccc3)c2N1 (configuration not stated)	38	i	i	i
CN1C(=O)COc2ccccc2C/C=C/C[C@H]2NCCC[C@H]21	i	i	i	i
Cc1cccc(NC(=O)c2noc3c2CCc2sccc2-3)n1	94	i	i	i
COc1ccc(CCNC(=O)c2ccc(Cn3c(=O)c4ccccc4n(Cc4cc(=O)n5ccccc5n4)c3=O)cc2)cc1OC	i	i	i	i
CC(C)(C)c1ccc(-c2nc3[nH]c(=O)cc(NC(=O)c4ccco4)n3n2)cc1	43	i	i	i
COc1ccc(-c2cc(-c3nnc(COC(=O)CC4CCCC4)o3)c3ccccc3n2)cc1OC	64	i	i	i
CCNC(=O)c1ccccc1CN1C(=O)C2CCCN2C(=O)c2ccccc21 (configuration not stated)	i	i	i	i
COc1cccc(NC(=O)c2cnc3c(c2)c(=O)n(C)c(=O)n3C)c1	i	i	i	i
Cn1cc2c(n1)c(=O)n(Cc1ccc(F)cc1)c(=O)n2CC(=O)NCc1ccccc1	i	i	i	i
Cc1cccc(CNC(=O)Cn2cnc3c(c(C)c(C)n3-c3ccccc3)c2=O)c1	36	i	i	i
COc1ccc(Nc2ncc(C(=O)Nc3ccc(Oc4ccccc4)cc3)c3ccccc23)cc1	i	i	i	i
Cc1ccc(NC(=O)CCc2c(C)nn3cnnc3c2C)c(Cl)c1	i	i	i	i
SMILES	USP8 inh	USP7 block	UCHL1 block	USP10 block
O=C(/C=C/c1cccc([N+](=O)[O-])c1)N1CCc2ccccc21	84	i	i	i
COc1cccc(CNC(=O)C(C)N2C(=O)CCn3nc(C)cc32)c1 (configuration not stated)	i	i	i	i
N#Cc1c(-c2ccco2)ccn2nc(-c3ccc(Cl)cc3Cl)nc12	43	i	i	i
COc1ccc(C2CC(=O)c3cnc(NCC4CCCO4)nc3C2)cc1OC (configuration not stated)	i	i	i	i
Cc1cccc(C(=O)N2CCc3cc(-c4nc(NC(=O)CN5CCc6ccccc6C5)sc4C)ccc32)c1	79	i	i	i
Brc1ccc2nc(Nc3cccc4ccccc34)nc(-c3ccccc3)c2c1	i	i	i	i
Cc1nc(N2CCOCC2)ncc1-c1cc(=O)[nH]c(N2c3ccccc3CC2C)n1 (configuration not stated)	i	i	i	i
CC1(C)CC(=O)c2cnc3c(C(=O)N4CCCC4)cnn3c2C1	i	nt	i	i
O=C(CCCCn1c(=O)c2ccccc2n(CC(=O)NCCC2=CCCCC2)c1=O)NCc1ccco1	41.8	i	i	i
Cc1nc2cc(-c3noc(-c4cccc5[nH]ccc45)n3)ccc2o1	55	i	i	i
Cc1ccc(-c2cc(NC(=O)C(C)C)c(=O)n(CC(=O)Nc3ccc(Cl)cc3)n2)cc1	i	i	i	i
O=C(Nc1cccc(-c2noc(C3CC3)n2)c1)C1CC(=O)N(c2ccccc2)C1 (configuration not stated)	36	i	i	i
COc1cc(CN(C(=O)c2oc3cc(C)ccc3c2C)c2ccccn2)cc(OC)c1OC	32	i	i	i
COc1ccc(CNC(=O)c2ccc(N3CCOCC3)c([N+](=O)[O-])c2)cc1	i	i	i	i
CC1(O)CC(=O)c2c(cc3cc(O)cc(O)c3c2O)C1 (configuration not stated)	70.1	94.5	92.9	79.2
O=C(COc1ccc(F)cc1)Nc1cnc(-c2ccc(Cl)cc2)nc1	95	i	i	i
Cc1ccc2[nH]c3c(=O)n(CCC4=CCCCC4)cnc3c2c1	30.7	i	i	i
Cc1cc(=O)n(CC(=O)N(C)C2CCCCC2)c(N2CCOCC2)n1	i	i	i	i
CCOC(=O)CNC(=O)c1cc2c(=O)n3ccccc3nc2s1	i	i	i	i
O=C1NC(=O)/C(=C/c2ccc(OC(=O)c3ccc(Cl)cc3Cl)cc2)N1	94	i	i	45
COc1ccc(/C=C/c2nc(-c3ccc4oc(C)nc4c3)no2)cc1	31	i	i	i
COc1ccc(CCN2CC(C(=O)Nc3ccc4c(c3)OCO4)CC2=O)cc1OC (configuration not stated)	i	i	i	i
CC(C)N1CCn2c(nc3cc(NC(=O)c4cccnc4)ccc32)C1	32	i	i	i
Cc1ccc(S(=O)(=O)N2CCC3(CC2)OC(=O)Nc2ccccc23)cc1	34.8	i	i	i
O=C(Cc1ccc(-n2c(=O)c3ccccc3n(CC(=O)Nc3ccc(F)cc3F)c2=O)cc1)NCc1ccco1	i	i	i	i
COc1ccccc1NC(=O)N1CCCC1c1nc(-c2cccc(Cl)c2)no1 (configuration not stated)	i	i	i	i
COc1ccc(CC(=O)Nc2cc(-c3cn4cccnc4n3)ccc2C)cc1	i	i	i	i
CC1CCN(C(=O)c2ccc(CSc3nc4ccncc4n3Cc3ccccc3)cc2)CC1	i	i	i	i
COc1ccc(S(=O)(=O)N2CCC3(CC2)OC(=O)Nc2ccccc23)cc1	39	i	i	i
CCCCCC(=O)C(CCCC)c1oc(=O)c(CCCC)c(O)c1CCCC (configuration not stated)	i	i	i	39
